From PubChem BioAssay AID1159580 (chemical genetic matrix, 2015)
Where “and” joins values, the source holds several entries; their conditions need not be identical. Equal entries are not always repeated. About 2,000 (36%) of roughly 5,500 compounds were called active. About 18% were inconclusive and are not listed. Cut-off read from the data, not from the text of the source: active = normalized growth mostly below about 0.91 (no sharp cut-off); inconclusive = no clear call, values can overlap the other calls; inactive = mostly above about 0.92. This is one part of the list.

Test: chemical genetic growth profiling, strain panel (AID 1159580);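 note: tested at 20 µM; growth read once vehicle control cultures reached saturation at 30 °C; 1 = growth at the plate median or of vehicle wells; lower values mean less growth of the strain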
Conditions: S. cerevisiae deletion strains, growth OD

Measured: normalized growth

C=CC1=C(C(=O)O)N2C(=O)[C@@H](NC(=O)/C(=N/O)c3csc(N)n3)[C@H]2SC1
inactive: locus YAL013W, strain DEP1, active compounds read low 1 | locus YAL021C, strain ccr4, active compounds read low 1.01 | locus YAL026C, strain drs2, active compounds read low 1.02 | locus YAL030W, strain snc1, active compounds read low 1.01 | locus YBL061C, strain skt5, active compounds read low 1.03 | locus YBR009C, strain hhf1, active compounds read low 1 | locus YBR021W, strain FUR4, active compounds read low 1.02 | locus YBR023C, strain chs3, active compounds read low 1.02 | locus YBR171W, strain sec66, active compounds read low 1.03 | locus YBR229C, strain ROT2, active compounds read low 0.992 | locus YBR231C, strain swc5, active compounds read low 1.01 | locus YBR279W, strain paf1, active compounds read low 1.01 | locus YCL011C, strain gbp2, active compounds read low 1.04 | locus YCL016C, strain dcc1, active compounds read low 1.03 | locus YCL029C, strain bik1, active compounds read low 0.987 | locus YCL061C, strain MRC1, active compounds read low 1.04 | locus YCL069W, strain vba3, active compounds read low 1.02 | locus YCR088W, strain abp1, active compounds read low 1.02 | locus YDL005C, strain med2, active compounds read low 1.02 | locus YDL035C, strain GPR1, active compounds read low 1.03 | locus YDL040C, strain nat1, active compounds read low 1.01 | locus YDL074C, strain BRE1, active compounds read low 1.04 | locus YDL101C, strain DUN1, active compounds read low 0.991 | locus YDL134C, strain PPH21, active compounds read low 0.99 | locus YDL185W, strain tfp1, active compounds read low 0.99 | locus YDL192W, strain arf1, active compounds read low 0.986 | locus YDR001C, strain nth1, active compounds read low 1.02 | locus YDR069C, strain doa4, active compounds read low 1.04 | locus YDR101C, strain arx1, active compounds read low 0.99 | locus YDR137W, strain rgp1, active compounds read low 1.03 | locus YDR150W, strain NUM1, active compounds read low 1.01 | locus YDR159W, strain sac3, active compounds read low 1.02 | locus YDR162C, strain NBP2, active compounds read low 1.03 | locus YDR195W, strain ref2 1 | locus YDR297W, strain sur2, active compounds read low 1.03 | locus YDR318W, strain mcm21, active compounds read low 1.01 | locus YDR334W, strain swr1, active compounds read low 1.02 | locus YDR335W, strain msn5, active compounds read low 1.02 | locus YDR388W, active compounds read low 0.995 | locus YDR392W, strain spt3, active compounds read low 1.01 | locus YDR502C, strain sam2, active compounds read low 0.993 | locus YEL003W, strain gim4, active compounds read low 1.01 | locus YEL037C, strain rad23, active compounds read low 1.02 | locus YEL061C, strain CIN8 (second series), active compounds read low 1.01 | locus YEL061C, strain CIN8, active compounds read low 1.01 | locus YER015W, strain faa2, active compounds read low 1.02 | locus YER016W, strain bim1, active compounds read low 1.02 | locus YER110C, active compounds read low 0.978 | locus YER111C, strain swi4, active compounds read low 1.01 | locus YER155C, strain BEM2 (second series), active compounds read low 1.06 | locus YER155C, strain BEM2, active compounds read low 0.994 | locus YER167W, strain BCK2, active compounds read low 1 | locus YFR010W, strain ubp6, active compounds read low 1.03 | locus YGL078C, strain dbp3, active compounds read low 0.989 | locus YGL086W, strain mad1, active compounds read low 0.999 | locus YGL167C, strain pmr1, active compounds read low 1.01 | locus YGL173C, strain kem1, active compounds read low 1.04 | locus YGL227W, strain vid30, active compounds read low 1.01 | locus YGL240W, strain doc1, active compounds read low 1.01 | locus YGL248W, strain PDE1, active compounds read low 0.989 | locus YGL253W, strain hxk2, active compounds read low 1.01 | locus YGR078C, strain PAC10, active compounds read low 1.07 | locus YGR135W, strain pre9, active compounds read low 0.991 | locus YGR229C, strain SMI1, active compounds read low 1.06 | locus YGR252W, strain gcn5, active compounds read low 1 | locus YHR013C, strain ard1, active compounds read low 1.08 | locus YHR027C, strain rpn1, active compounds read low 1.02 | locus YHR030C, strain SLT2, active compounds read low 1 and 0.986 | locus YHR079C, strain IRE1 (second series), active compounds read low 0.989 | locus YHR079C, strain IRE1, active compounds read low 0.975 | locus YHR094C, strain hxt1, active compounds read low 0.991 | locus YHR129C, strain ARP1, active compounds read low 0.995 | locus YHR142W, strain chs7, active compounds read low 1.01 | locus YHR200W, strain rpn10, active compounds read low 0.988 | locus YIL066C, strain RNR3, active compounds read low 1.01 | locus YIL073C, strain SPO22, active compounds read low 1.04 | locus YIL125W, strain kgd1, active compounds read low 0.991 | locus YIR030C, strain dcg1, active compounds read low 0.989 | locus YJL092W, strain hpr5, active compounds read low 1.02 | locus YJL095W, strain BCK1 (second series), active compounds read low 1.01 | locus YJL095W, strain BCK1, active compounds read low 1.01 and 0.982 | locus YJL115W, strain asf1, active compounds read low 1.05 | locus YJL129C, strain trk1, active compounds read low 1.02 | locus YJL134W, strain LCB3, active compounds read low 0.995 | locus YJL154C, strain vps35, active compounds read low 1.02 | locus YJL164C, strain tpk1, active compounds read low 1.04 | locus YJL166W, strain qcr8, active compounds read low 1.04 | locus YJL168C, strain set2, active compounds read low 0.986 | locus YJL187C, strain SWE1 (second series), active compounds read low 0.997 | locus YJL187C, strain SWE1, active compounds read low 1.03 | locus YJR043C, strain POL32, active compounds read low 1.01
